PubChem BioAssay (NCATS)
“And” between values parts separate entries of the source, which are not always exact repeats. Identical values can stand only once. Inconclusive results are not listed. Entries that show only a call come without a potency. A number with no mark means an inactive call. The source made the active and inactive calls. The call rests on the fitted dose curve; in most records, active means well fitted curve in the direction sought with a large enough effect; inconclusive means small, poorly fitted or top-dose-only effect, or another doubt; inactive means no such curve, though single readings can be large; an effect the other way counts as inactive or inconclusive.

How the values were obtained:
[1] = biological target: Cellular tumor antigen p53 (Homo sapiens) (UniProt P04637); assay: Primary qHTS for small molecule compounds that upregulate eGFP-tagged delta133p53alpha (in N-terminal) cells. (AID 2060322); conditions: NCI-H358 eGFP-delta133p53alpha fluorescence, 24 h; activation: hits give high values; further: nearly all actives have a fitted effect of over 75% in size; further: potency means the concentration at half of the fitted maximal effect;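 on activation: cells pre-induced with doxycycline then dosed without doxycycline; series mostly up to about 56 µM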
Outline: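 NCI-H358 cells pre-induced 24 h with 10 ng/ml doxycycline for eGFP-delta133p53alpha, plated dox-free and exposed 24 h at 37C to titrated compounds. Fixed, Hoechst-stained; gated GFP peak intensity by laser scanning cytometry, normalized to DMSO (0%) and 57.5 uM 5-azacytidine (100%).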

[2] = biological target: Aldehyde dehydrogenase, mitochondrial (Homo sapiens) (UniProt P05091); assay: qHTS for Inhibitors of the Aldehyde Dehydrogenase Family (ALDH2) Primary screen (AID 2061308); further: nearly all actives have a fitted effect of over 55% in size
[3] = biological target: Retinaldehyde dehydrogenase 3 (Homo sapiens) (UniProt P47895); assay: qHTS for Inhibitors of the Aldehyde Dehydrogenase Family (ALDH1A3) Primary screen (AID 2061315)
[4] = BET inhibitor-based combinations targeting novel dependencies in MECOM-rearranged (r) AML: MV-4-11 cell line (AID 2202233); further: potency means the concentration at half of the fitted maximal effect; nearly all actives have a fitted effect of over 45% in size
Outline: (§1)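 Using pin-tool transfer, drugs were added in 11 doses to cells (500/well), incubated 48 hr, and assessed with CellTiter-Glo. Z-AUC is a mean-centring transformation applied separately to each screened line.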

[5] = BET inhibitor-based combinations targeting novel dependencies in MECOM-rearranged (r) AML: AML-191 cell line (AID 2202236; further: nearly all actives have a fitted effect of over 35% in size; further: potency means the concentration at half of the fitted maximal effect)
Outline: (§2)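 Viability of cells (500 per well) is scored by luminescent CellTiter-Glo at 48 hr post-dosing. Eleven-point titrations are normalized to DMSO and empty controls and reduced to AUC values.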

[6] = BET inhibitor-based combinations targeting novel dependencies in MECOM-rearranged (r) AML: AML-194 cell line (AID 2202237; further: nearly all actives have a fitted effect of over 40% in size; further: potency means the concentration at half of the fitted maximal effect)
Outline: as §2

[7] = BET inhibitor-based combinations targeting novel dependencies in MECOM-rearranged (r) AML: HNT-34 cell line (AID 2202234); further: nearly all actives have a fitted effect of over 35% in size; further: potency means the concentration at half of the fitted maximal effect
Outline: as §1

[8] = BET inhibitor-based combinations targeting novel dependencies in MECOM-rearranged (r) AML: UCSD-AML1 cell line (AID 2202235); further: nearly all actives have a fitted effect of over 40% in size; further: potency means the concentration at half of the fitted maximal effect
Outline: as §1

[9] = BET inhibitor-based combinations targeting novel dependencies in MECOM-rearranged (r) AML: SET-2 cell line (AID 2202231); conditions: SET-2 AML cells viability, CellTiter-Glo luminescence, 48 h; viability: hits give low values, concentration not given here; further: potency means the concentration at half of the fitted maximal effect; nearly all actives have a fitted effect of over 35% in size
Outline: as §2

[10] = BET inhibitor-based combinations targeting novel dependencies in MECOM-rearranged (r) AML: OCI-AML3 cell line (AID 2202232); conditions: Potency: OCI-AML3 viability; further: potency means the concentration at half of the fitted maximal effect; nearly all actives have a fitted effect of over 35% in size
Outline: as §2

Sequence of Cellular tumor antigen p53 (Homo sapiens) (P04637 whole entry, looked up): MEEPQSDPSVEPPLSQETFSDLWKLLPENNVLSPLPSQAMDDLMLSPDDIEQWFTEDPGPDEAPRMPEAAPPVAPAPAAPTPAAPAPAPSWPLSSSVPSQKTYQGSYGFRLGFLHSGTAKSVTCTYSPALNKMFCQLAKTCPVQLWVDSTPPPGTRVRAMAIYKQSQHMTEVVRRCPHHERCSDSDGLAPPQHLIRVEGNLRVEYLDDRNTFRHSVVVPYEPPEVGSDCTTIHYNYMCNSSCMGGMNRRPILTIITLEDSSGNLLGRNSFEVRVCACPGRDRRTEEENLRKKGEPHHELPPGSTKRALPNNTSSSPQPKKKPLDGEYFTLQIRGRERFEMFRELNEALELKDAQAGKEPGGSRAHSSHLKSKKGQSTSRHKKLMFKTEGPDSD

CS(=O)(=O)c1ccc(-c2cnc(N)c(C(=O)Nc3ccccc3)n2)cc1
activation [1]: -13%
Potency [2]: inactive
Potency [3]: inactive
Potency [4]: 7.42 µM (active)
Potency [5]: 4.68 µM (active)
Potency [6]: 5.9 µM (active)

COc1cc(N2CCC(N3CCN(C)CC3)CC2)ccc1Nc1ncnc(Nc2ccccc2S(=O)(=O)C(C)C)n1
Potency [1]: 24.3 µM (active) and 26.9 µM (active)
Potency [2]: inactive
Potency [3]: inactive
Potency [7]: 9.34 µM (active)
Potency [5]: 18.6 µM (active)
Potency [6]: 10.5 µM (active)

Cc1ccc(S(=O)(=O)Nc2cc(Cl)ccc2C(=O)Nc2nc(-c3ccccc3)cs2)cc1
activation [1]: 7.51%
Potency [2]: inactive
Potency [3]: inactive
Potency [6]: 7.42 µM (active)

N#CC[C@H](C1CCCC1)n1cc(-c2ncnc3[nH]ccc23)cn1
activation [1]: 7.18% and -12.3%
Potency [2]: inactive
Potency [3]: inactive
Potency [5]: 5.9 µM (active)

CNC(=O)c1cccc2cc(Oc3ccnc4cc(OCC5(N)CC5)c(OC)cc34)ccc12
activation [1]: 12.5%
Potency [2]: inactive
Potency [3]: inactive
Potency [7]: 16.6 µM (active)
Potency [8]: 18.6 µM (active)
Potency [5]: 20.9 µM (active)
Potency [6]: 23.5 µM (active)

NC1CCC(N[C@@H]2C[C@H]2c2ccccc2)CC1 (stereo partly specified)
activation [1]: 3.67% and 27.6%
Potency [2]: inactive
Potency [3]: inactive
Potency [6]: inactive

C[C@@H](N)c1ccc(C(=O)Nc2ccnc3[nH]ccc23)cc1
activation [1]: 21.5%
Potency [2]: inactive
Potency [3]: inactive
Potency [4]: 3.72 µM (active)
Potency [5]: 16.6 µM (active)
Potency [6]: 14.8 µM (active)

COC(=O)/C=C/C(=O)N(O)CCCCNCc1ccc(COC(=O)Nc2cccc3ccccc23)cc1
Potency [1]: 26.9 µM (active)
Potency [2]: inactive
Potency [3]: inactive
Potency [5]: 8.33 µM (active)
Potency [6]: 8.33 µM (active)

CC(Nc1ncnc2nc[nH]c12)c1cc2cccc(Cl)c2c(=O)n1-c1ccccc1 (stereo unspecified)
activation [1]: 27.7%
Potency [2]: inactive
Potency [3]: inactive
Potency [4]: 5.9 µM (active)
Potency [8]: 3.72 µM (active)

FC(F)c1nc2ccccc2n1-c1nc(N2CCOCC2)nc(N2CCOCC2)n1
activation [1]: 43.2% and 24.1%
Potency [2]: inactive
Potency [9]: 3.72 µM (active)
Potency [10]: 0.235 µM (active)
Potency [4]: 0.209 µM (active)

CS(=O)(=O)N1CCc2c(-c3cnc(N)nc3)nc(N3CCOCC3)nc21
activation [1]: 26%
Potency [2]: inactive
Potency [3]: inactive
Potency [4]: 4.68 µM (active)
Potency [8]: 0.662 µM (active)

CN(C)CCOc1cc(-c2cn[nH]c2)ccc1NC(=O)C1COc2ccccc2O1 (stereo unspecified)
activation [1]: -38.5% and -11.6%
Potency [2]: inactive
Potency [3]: inactive
Potency [7]: inactive
Potency [8]: inactive
Potency [5]: 5.9 µM (active)

Cc1ccccc1-n1nc(-c2c(-c3ccc(F)cc3)nn3c2NC[C@@H](CO)C3)ccc1=O
activation [1]: 2.68%
Potency [2]: inactive
Potency [3]: inactive
Potency [7]: inactive
Potency [5]: inactive
Potency [6]: inactive

Cc1nc2ccc(-n3ncc(C(=O)c4cc5ccccc5[nH]4)c3N)cc2[nH]1
activation [1]: 1.79%
Potency [2]: inactive
Potency [3]: inactive
Potency [4]: 6.61 µM (active)
Potency [6]: 16.6 µM (active)

O=c1[nH]nc(OCCCc2ccc(Cl)cc2)c(NCc2cccnc2)c1Br
activation [1]: -4.06% and -19.1%
Potency [2]: inactive
Potency [3]: inactive
Potency [6]: 20.9 µM (active)

CN(C)C(=O)c1cc2cnc(Nc3ccc(N4CCNCC4)cn3)nc2n1C1CCCC1
activation [1]: 15.2%
Potency [2]: inactive
Potency [3]: inactive
Potency [7]: inactive
Potency [8]: inactive
Potency [5]: inactive
Potency [6]: inactive

Cn1cc(-c2ccc3c(c2)CCN3C(=O)Cc2cccc(C(F)(F)F)c2)c2c(N)ncnc21
activation [1]: -11.6%
Potency [2]: inactive
Potency [3]: inactive
Potency [4]: 9.34 µM (active)
Potency [5]: 18.6 µM (active)
Potency [6]: inactive

NC(=O)c1ccc2nc(-c3ccc(Oc4ccc(Cl)cc4)cc3)[nH]c2c1
activation [1]: -21.2% and -4.33%
Potency [2]: inactive
Potency [3]: inactive
Potency [7]: 16.6 µM (active)
Potency [8]: inactive
Potency [6]: inactive

CC(C)(C)Cn1c(N)nc2ccc(-c3[nH]c(C(C)(C)C)nc3-c3ccc(F)cc3)nc21
activation [1]: -1.62%
Potency [2]: inactive
Potency [3]: inactive
Potency [7]: 23.5 µM (active)
Potency [8]: inactive

CN(C)CCCNC(=O)c1ccc(-c2cc(O)c3ncccc3c2)cc1
activation [1]: -8.46% and -17.9%
Potency [2]: inactive
Potency [3]: inactive
Potency [8]: 18.6 µM (active)

CC(O)c1cc(C(=O)N[C@@H](C)Cn2ccc(-c3ccc(C#N)c(Cl)c3)n2)n[nH]1 (stereo partly specified)
activation [1]: 1%
Potency [2]: inactive
Potency [3]: inactive
Potency [8]: inactive
Potency [6]: inactive
